# In PubChem BioAssay AID2075 (NMMLSC, 2009):
# The source made the active and inactive calls. No rule for the calls is given here.
# Target: Apoptosis regulator Bcl-2 (Homo sapiens) (UniProt P10415)
# Experiment: inhibitors of Bim-Bcl-2 binding, confirmation, biochemical, dose response, multiplexed HTS hits (AID 2075)
# Conditions: bead-based flow cytometry, Bim peptide-Bcl-2 binding; series mostly up to 100 µM
# Chain of Apoptosis regulator Bcl-2 (Homo sapiens) (P10415 whole entry, looked up): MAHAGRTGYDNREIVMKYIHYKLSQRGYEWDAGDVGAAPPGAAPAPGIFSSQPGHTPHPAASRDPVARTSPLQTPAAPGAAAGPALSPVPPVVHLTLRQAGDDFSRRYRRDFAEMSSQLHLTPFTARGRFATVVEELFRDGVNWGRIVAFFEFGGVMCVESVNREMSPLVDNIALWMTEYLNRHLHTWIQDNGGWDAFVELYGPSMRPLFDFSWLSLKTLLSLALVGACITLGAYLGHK
structure (smiles),measurement,value
O=C1NC(=O)C(=Cc2ccc(-c3cc(Cl)ccc3[N+](=O)[O-])o2)C(=O)N1,outcome,inactive
